Paper PMC4336329 (PLoS ONE, 2015)
Among all 310,000 compounds or so, about 14,000 (4.5%) showed an effect of 50% or more. Effects have a minus sign here. This is one part of a sample in which strong results are shown more often than they occur.

Target: human ether-à-go-go-related gene (hERG) potassium channel (human, UniProt Q12809)
Test: primary screen, population patch clamp on CHO cells stably expressing hERG; higher = less effect of the substance
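Also: peak tail current of the secondary pulse compared with the same well before compound.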

Chain of human ether-à-go-go-related gene (hERG) potassium channel (Q12809 whole entry, looked up): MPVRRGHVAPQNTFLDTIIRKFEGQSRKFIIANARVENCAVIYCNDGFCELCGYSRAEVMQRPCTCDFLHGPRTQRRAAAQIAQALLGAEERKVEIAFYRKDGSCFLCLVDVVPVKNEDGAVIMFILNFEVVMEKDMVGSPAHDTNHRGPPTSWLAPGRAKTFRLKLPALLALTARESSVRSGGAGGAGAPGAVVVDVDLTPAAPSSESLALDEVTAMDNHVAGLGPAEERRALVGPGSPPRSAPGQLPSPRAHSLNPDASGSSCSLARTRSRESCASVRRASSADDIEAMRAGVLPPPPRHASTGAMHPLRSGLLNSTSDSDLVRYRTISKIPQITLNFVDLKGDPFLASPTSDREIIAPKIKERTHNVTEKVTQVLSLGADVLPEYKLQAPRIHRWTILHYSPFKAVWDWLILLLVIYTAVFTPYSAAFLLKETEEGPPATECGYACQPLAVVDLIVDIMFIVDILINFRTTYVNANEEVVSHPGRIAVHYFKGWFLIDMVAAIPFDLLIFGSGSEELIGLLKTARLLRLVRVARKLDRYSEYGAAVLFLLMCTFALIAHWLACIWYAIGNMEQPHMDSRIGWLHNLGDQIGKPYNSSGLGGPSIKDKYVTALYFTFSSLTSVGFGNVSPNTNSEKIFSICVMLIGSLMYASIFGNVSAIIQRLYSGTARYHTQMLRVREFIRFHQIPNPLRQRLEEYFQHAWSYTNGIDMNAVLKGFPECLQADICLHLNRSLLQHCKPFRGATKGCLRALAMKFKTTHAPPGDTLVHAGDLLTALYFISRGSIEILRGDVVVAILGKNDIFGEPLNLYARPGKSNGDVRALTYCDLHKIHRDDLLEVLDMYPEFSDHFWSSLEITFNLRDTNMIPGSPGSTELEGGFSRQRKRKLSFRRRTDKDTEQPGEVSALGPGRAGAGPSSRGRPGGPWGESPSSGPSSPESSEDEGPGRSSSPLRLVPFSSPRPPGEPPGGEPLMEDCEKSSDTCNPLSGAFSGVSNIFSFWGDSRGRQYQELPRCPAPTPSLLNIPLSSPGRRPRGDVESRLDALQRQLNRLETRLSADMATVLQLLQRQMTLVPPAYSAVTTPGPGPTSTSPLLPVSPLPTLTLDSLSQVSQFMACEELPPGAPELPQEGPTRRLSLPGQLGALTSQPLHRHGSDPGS

Row | Compound | hERG current change (%, negative = inhibition) at 10uM
1 | COc1ccc(-c2nc(CN3CCC(C(=O)NC4CCN(Cc5ccccc5)CC4)CC3)c(C)o2)cc1OC | 1.67%
2 | Cc1sc2nc(C3CC3)nc(N3CCN(C(=O)c4ccccc4F)CC3)c2c1C.Cl | -37.6%
3 | Cl.N=c1n(CCN2CCCCC2)c2ccccc2n1CC(O)c1cccc(Br)c1 (centres unmarked) | -63.2%
4 | CCn1c(P(C)(=O)[O-])nc2ccccc21.[Na+] | 8.91%
5 | COC(=O)C1=C(C)Nc2ncnn2C1c1ccco1 (centres unmarked) | 6.44%
6 | CCOC(=O)CNC(=S)N(Cc1ccccc1)Cc1cccs1 | -17.3%
7 | O=C(c1ccc(C(F)(F)F)cc1)C1CCCN(C(=O)c2csnn2)C1 (centres unmarked) | -22.6%
8 | Cc1ccc(C2CC2C(=O)NNC(=S)Nc2cccc(Cl)c2)cc1 (centres unmarked) | -4.44%
9 | Cc1cccc(N2CCN(C(C)C(=O)N3CCc4ccccc43)CC2)c1C (centres unmarked) | 17%
10 | Cc1cc(O)c(-c2n[nH]c3c2C(c2cccc(O)c2)N(Cc2cccnc2)C3=O)cc1Cl (centres unmarked) | 11.4%
11 | COc1ccc(CCCC(=O)Nc2cc(C)ccc2OC)cc1 | -14.2%
12 | CCOC(=O)c1c(CN2CCN(CCO)CC2)n(C)c2cc(Br)c(OC)cc12 | -11.3%
13 | CC1CCN(C(=O)CN2C(=O)C(=O)N(C(C)C)C2=O)c2ccccc2S1 (centres unmarked) | -4.64%
14 | COc1ccc(OC)c(-c2nc(CN3CCN(C(=O)c4ccco4)CC3)c(C)o2)c1 | -21.9%
15 | CNC(=O)OCCc1n(C)cc[n+]1C.[I-] | 13.9%
16 | COc1ccc(NC(=O)COC(=O)CC2CCCC2)cc1Cl | -1.21%
17 | COc1ccc(C(=O)NCCN2C(=O)S/C(=C\c3cccnc3)C2=O)cc1[N+](=O)[O-] | -63.8%
18 | Cc1ccc(C(C(=O)NC(C)(C)C)N(CCCN2CCOCC2)C(=O)c2ccc(-c3ccccc3)[nH]2)o1 (centres unmarked) | -76.5%
19 | Cc1ccnc(NS(=O)(=O)c2cccc([N+](=O)[O-])c2)c1 | 0.0315%
20 | Cn1c(Cc2csc(N)n2)nnc1SCC(=O)NCc1ccccc1 | 1.12%
21 | O=C(Cc1ccccc1)N1CCN(Cc2ccc([N+](=O)[O-])cc2)CC1 | -63.4%
22 | COCCn1nnnc1C(c1ccc(OC)cc1)N1CCN(C(=O)c2ccco2)CC1.Cl (centres unmarked) | -4.77%

Row | Compound | hERG current change (%, negative = inhibition) at 10uM
23 | CC(CN1CCCC1)OC(=O)c1ccc(F)cc1.Cl (centres unmarked) | -10.1%
24 | O=C(COc1ccc(Br)cc1)N(Cc1ccco1)C1CCS(=O)(=O)C1 (centres unmarked) | -50.6%
25 | Cc1ccc(CN2CCN(C(=O)c3ccncc3)CC2)cc1.O=C(O)C(=O)O | -0.159%
26 | CN(C)CCCN(C(=O)c1ccco1)c1nc2c(F)cc(F)cc2s1.Cl | -72.2%
27 | Cc1nc(SCC(=O)Nc2cccc(Cl)c2)n[nH]1 | 6.87%
28 | N=c1c(S(=O)(=O)c2ccccc2)cc2c(=O)n3ccccc3nc2n1Cc1ccco1 | -18.9%
29 | CC1CCN(S(=O)(=O)c2ccccc2)CC1 | -3.32%
30 | CCc1ccc(S(=O)(=O)N/N=C\c2ccc3c(c2)OCO3)cc1 | 9.85%
31 | O=C(c1ccc(F)cc1)N1CCN(C2=NS(=O)(=O)c3ccccc32)CC1 | -15.8%
32 | Cc1ccc(C)c(N2CCN(c3nc4ccccc4c(=O)n3Cc3ccccc3)CC2)c1 | 14.1%
33 | CCN(CC)S(=O)(=O)c1ccc2c(c1)N(CC(=O)N1CCCC1)C(=O)CO2 | -5.64%
34 | COc1ccccc1-c1cc(C(=O)NCCc2ccccc2)no1 | 5.18%
35 | CCOC(=O)C1CCCN(C2=NC(=O)/C(=C/c3ccc(OC)cc3)S2)C1 (centres unmarked) | -20.1%
36 | COc1cccc(CN2CC(C(=O)NCc3cccc(N4CCCC4)c3)CCC2=O)c1 (centres unmarked) | -5.08%
37 | CC1(c2nnc(-c3ccc(Cl)cc3)o2)CC(c2cccc(Cl)c2)=NO1 (centres unmarked) | 13.7%
38 | O=C(Nc1ccc(C(=O)N2CCN(c3ccccc3)CC2)cc1)C1=CSCCO1 | -39.8%
39 | CN1C(=O)/C(=C\c2ccncc2)SC1=Nc1ccccc1 | -11.2%
40 | CCN(CC)CCNC(=O)c1sc2ncn(CC(=O)Nc3ccc(C)c(Cl)c3)c(=O)c2c1C | -51.8%
41 | CCN(CC(=O)NCc1ccc(Cl)cc1)C(=O)c1cccc(S(=O)(=O)Nc2ccc(OC)cc2)c1 | -0.458%
42 | OC1(CNCc2cn[nH]c2-c2cc3ccccc3o2)CCCCC1 | -28.7%
43 | O=C(O)CC(CC(=O)Nc1ccccc1C(=O)O)c1ccccc1 (centres unmarked) | 3.3%
44 | COc1cccc(CNC(=O)C2CCCN(c3ncnc4c3nc3n4CCCCC3)C2)c1 (centres unmarked) | -55.6%
